Reference: PubChem BioAssay AID1159580 (chemical genetic matrix, 2015)
Where “and” joins values, the source holds several entries; their conditions need not be identical. Equal values may be shown once. The campaign covered roughly 5,500 compounds. About 2,000 (36%) were called active. About 18% were inconclusive and are not listed. Rule as the data show it: active = normalized growth mostly below about 0.91 (no sharp cut-off); inconclusive = no clear call, values can overlap the other calls; inactive = mostly above about 0.92. The list shows a part of the results.

Assay: chemical genetic growth profiling, strain panel (AID 1159580);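 also: tested at 20 µM; growth read once vehicle control cultures reached saturation at 30 °C; 1 = growth at the plate median or of vehicle wells; lower values mean less growth of the strain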
Conditions: S. cerevisiae deletion strains, growth OD

Measured: normalized growth

C[C@]12CCC(=O)C=C1CCC1C2[C@@H](O)C[C@@]2(C)C1CC[C@]2(O)C(=O)COC(=O)CCC(=O)O (stereo not given in full)
inactive: locus YAL021C, strain ccr4, active compounds read low 1.02 | locus YAL026C, strain drs2, active compounds read low 1.01 | locus YAL030W, strain snc1, active compounds read low 1.01 | locus YBL061C, strain skt5, active compounds read low 1.02 | locus YBR009C, strain hhf1, active compounds read low 1 | locus YBR021W, strain FUR4, active compounds read low 1.01 | locus YBR023C, strain chs3, active compounds read low 1.02 | locus YBR171W, strain sec66, active compounds read low 1.02 | locus YBR229C, strain ROT2, active compounds read low 1.01 | locus YBR231C, strain swc5, active compounds read low 1.02 | locus YBR279W, strain paf1, active compounds read low 1 | locus YCL011C, strain gbp2, active compounds read low 1.01 | locus YCL016C, strain dcc1, active compounds read low 0.993 | locus YCL029C, strain bik1, active compounds read low 0.999 | locus YCL061C, strain MRC1, active compounds read low 1.02 | locus YCL069W, strain vba3, active compounds read low 1.01 | locus YCR088W, strain abp1, active compounds read low 1.01 | locus YDL005C, strain med2, active compounds read low 1.02 | locus YDL035C, strain GPR1, active compounds read low 1.01 | locus YDL040C, strain nat1, active compounds read low 1.01 | locus YDL074C, strain BRE1, active compounds read low 1.01 | locus YDL101C, strain DUN1, active compounds read low 1 | locus YDL185W, strain tfp1, active compounds read low 1 | locus YDL192W, strain arf1, active compounds read low 1.01 | locus YDR001C, strain nth1, active compounds read low 1.02 | locus YDR069C, strain doa4, active compounds read low 1.02 | locus YDR101C, strain arx1, active compounds read low 1.01 | locus YDR137W, strain rgp1, active compounds read low 1.02 | locus YDR150W, strain NUM1, active compounds read low 1.01 | locus YDR159W, strain sac3, active compounds read low 1.03 | locus YDR162C, strain NBP2, active compounds read low 1.01 | locus YDR195W, strain ref2 0.997 | locus YDR297W, strain sur2, active compounds read low 1.02 | locus YDR318W, strain mcm21, active compounds read low 0.995 | locus YDR334W, strain swr1, active compounds read low 1.01 | locus YDR335W, strain msn5, active compounds read low 1.01 | locus YDR388W, active compounds read low 1 | locus YDR392W, strain spt3, active compounds read low 0.969 | locus YDR502C, strain sam2, active compounds read low 0.999 | locus YEL003W, strain gim4, active compounds read low 1.03 | locus YEL037C, strain rad23, active compounds read low 1.01 | locus YEL061C, strain CIN8 (second series), active compounds read low 1.03 | locus YEL061C, strain CIN8, active compounds read low 1.01 | locus YER015W, strain faa2, active compounds read low 0.998 | locus YER016W, strain bim1, active compounds read low 1.01 | locus YER110C, active compounds read low 1.01 | locus YER111C, strain swi4, active compounds read low 1.02 | locus YER155C, strain BEM2 (second series), active compounds read low 1.03 | locus YER155C, strain BEM2, active compounds read low 0.997 | locus YER167W, strain BCK2, active compounds read low 1.01 | locus YFR010W, strain ubp6, active compounds read low 1.02 | locus YGL078C, strain dbp3, active compounds read low 0.996 | locus YGL086W, strain mad1, active compounds read low 0.999 | locus YGL167C, strain pmr1, active compounds read low 1.03 | locus YGL173C, strain kem1, active compounds read low 1.02 | locus YGL227W, strain vid30, active compounds read low 1.01 | locus YGL240W, strain doc1, active compounds read low 1.02 | locus YGL248W, strain PDE1, active compounds read low 1 | locus YGL253W, strain hxk2, active compounds read low 0.99 | locus YGR078C, strain PAC10, active compounds read low 1.01 | locus YGR135W, strain pre9, active compounds read low 0.989 | locus YGR252W, strain gcn5, active compounds read low 0.943 | locus YHR013C, strain ard1, active compounds read low 1.02 | locus YHR027C, strain rpn1, active compounds read low 1.02 | locus YHR030C, strain SLT2, active compounds read low 1.01 and 0.974 | locus YHR079C, strain IRE1 (second series), active compounds read low 1 | locus YHR079C, strain IRE1, active compounds read low 0.976 | locus YHR094C, strain hxt1, active compounds read low 0.993 | locus YHR129C, strain ARP1, active compounds read low 1 | locus YHR142W, strain chs7, active compounds read low 1.01 | locus YHR200W, strain rpn10, active compounds read low 1.01 | locus YIL066C, strain RNR3, active compounds read low 1.01 | locus YIL073C, strain SPO22, active compounds read low 1.02 | locus YIL125W, strain kgd1, active compounds read low 1 | locus YIR030C, strain dcg1, active compounds read low 1 | locus YJL092W, strain hpr5, active compounds read low 1.02 | locus YJL095W, strain BCK1 (second series), active compounds read low 1.02 | locus YJL095W, strain BCK1, active compounds read low 1.01 and 0.976 | locus YJL115W, strain asf1, active compounds read low 1.02 | locus YJL129C, strain trk1, active compounds read low 1.03 | locus YJL134W, strain LCB3, active compounds read low 1.01 | locus YJL154C, strain vps35, active compounds read low 1.02 | locus YJL164C, strain tpk1, active compounds read low 1.02 | locus YJL166W, strain qcr8, active compounds read low 1 | locus YJL168C, strain set2, active compounds read low 0.996 | locus YJL187C, strain SWE1 (second series), active compounds read low 1.01 | locus YJR043C, strain POL32, active compounds read low 1.02 | locus YJR066W, strain TOR1, active compounds read low 0.931 | locus YJR075W, strain HOC1, active compounds read low 1.02 | locus YKL009W, strain mrt4, active compounds read low 1.02 | locus YKL068W, active compounds read low 0.998 | locus YKL085W, strain MDH1 (second series), active compounds read low 0.999 | locus YKL085W, strain MDH1, active compounds read low 0.999 | locus YKL160W, strain elf1, active compounds read low 1.01 | locus YKR001C, strain vps1, active compounds read low 1.01 | locus YKR026C, strain gcn3, active compounds read low 1.02 | locus YKR091W, strain srl3, active compounds read low 1 | locus YLL001W, strain dnm1, active compounds read low 1.01 | locus YLL026W, active compounds read low 1.01 | locus YLL041C, strain sdh2, active compounds read low 1.03 | locus YLR027C, strain aat2, active compounds read low 1.01 | locus YLR039C, strain RIC1, active compounds read low 1.02 | locus YLR058C, strain SHM2, active compounds read low 0.989 | locus YLR102C, strain apc9, active compounds read low 1 | locus YLR113W, strain HOG1, active compounds read low 0.977 | locus YLR221C, strain rsa3, active compounds read low 1.02 | locus YLR258W, strain gsy2, active compounds read low 1.01 | locus YLR262C, strain YPT6 (second series), active compounds read low 1.02 | locus YLR262C, strain YPT6, active compounds read low 1.06 | locus YLR268W, strain sec22, active compounds read low 0.992 | locus YLR320W, strain mms22, active compounds read low 0.979 | locus YLR330W, strain CHS5, active compounds read low 1.01 | locus YLR342W, strain FKS1 (second series), active compounds read low 0.998 | locus YLR342W, strain FKS1, active compounds read low 1.01 | locus YLR357W, strain rsc2, active compounds read low 0.995 | locus YLR370C, strain arc18, active compounds read low 1.01 | locus YLR371W, strain rom2, active compounds read low 0.996 | locus YLR384C, strain iki3, active compounds read low 1.02 | locus YLR418C, strain cdc73, active compounds read low 0.988 | locus YML016C, strain PPZ1, active compounds read low 1 | locus YML032C, strain rad52, active compounds read low 0.994 | locus YML120C, strain ndi1, active compounds read low 1.02 | locus YML124C, strain tub3, active compounds read low 0.994 | locus YMR058W, strain fet3, active compounds read low 1.02 | locus YMR078C, strain ctf18, active compounds read low 1 | locus YMR125W, strain sto1, active compounds read low 1.01 | locus YMR129W, active compounds read low 1.02 | locus YMR205C, strain PFK2, active compounds read low 1.03 | locus YMR223W, strain ubp8, active compounds read low 0.992 | locus YMR231W, strain pep5, active compounds read low 1.01 | locus YMR307W, strain GAS1, active compounds read low 1.04 | locus YNL067W, strain RPL9B, active compounds read low 1.01 | locus YNL071W, strain lat1, active compounds read low 1.01 | locus YNL183C, strain NPR1, active compounds read low 0.951 | locus YNL209W, strain ssb2, active compounds read low 1.01 | locus YNL233W, strain BNI4, active compounds read low 1 | locus YNL248C, strain rpa49, active compounds read low 1.04 | locus YNL250W, strain rad50, active compounds read low 1 | locus YNL271C, strain bni1, active compounds read low 1.01 | locus YNL298W, strain CLA4, active compounds read low 1.01 | locus YNL307C, strain MCK1, active compounds read low 1.01 | locus YNL322C, strain KRE1 (second series), active compounds read low 1.02 | locus YNL322C, strain KRE1, active compounds read low 1.01 | locus YNR049C, strain mso1, active compounds read low 1.02 | locus YNR052C, strain pop2, active compounds read low 1 | locus YOL006C, strain TOP1, active compounds read low 1.01 | locus YOL012C, strain htz1 0.91 | locus YOL147C, strain pex11, active compounds read low 1 | locus YOR001W, strain rrp6, active compounds read low 1.02 | locus YOR061W, strain CKA2, active compounds read low 1.01 | locus YOR069W, strain VPS5, active compounds read low 1.01 | locus YOR070C, strain gyp1, active compounds read low 1 | locus YOR080W, strain dia2, active compounds read low 1.01 | locus YOR083W, strain WHI5, active compounds read low 0.983 | locus YOR106W, strain vam3, active compounds read low 1.04 | locus YOR136W, strain idh2, active compounds read low 1.01 | locus YOR144C, strain elg1, active compounds read low 1 | locus YOR184W, strain ser1, active compounds read low 1.01 | locus YOR231W, strain MKK1, active compounds read low 0.997 | locus YOR265W, strain rbl2, active compounds read low 1.01 | locus YOR270C, strain vph1, active compounds read low 0.99 | locus YOR290C, strain snf2, active compounds read low 0.988 | locus YOR316C, strain cot1, active compounds read low 1.01 | locus YPL051W, strain arl3, active compounds read low 1 | locus YPL055C, strain LGE1, active compounds read low 1.01 | locus YPL078C, strain atp4, active compounds read low 1 | locus YPL106C, strain sse1, active compounds read low 1 | locus YPL240C, strain hsp82, active compounds read low 1 | locus YPL241C, strain CIN2, active compounds read low 1.01 | locus YPL256C, strain CLN2, active compounds read low 0.98 | locus YPR119W, strain clb2, active compounds read low 1.01 | locus YPR141C, strain kar3, active compounds read low 1.01 | locus YPR163C, strain tif3, active compounds read low 1.01 | locus YPR167C, strain met16, active compounds read low 1.01 | strain wtn01, active compounds read low 0.996
